Assay results from PubChem BioAssay (NCI).
Compounds without any hit were thinned out: in the full panel of roughly 83,000, 20% have a hit.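 The endpoint reported here, percent growth, reads 100 for growth as untreated, 0 for no net growth and -100 for all cells dead.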 Values without a mark were called inactive. Calls of active or inactive are those of the source. How the source made its calls: active means growth percent below 10; inactive means the rest.

What was measured:
Experiment in all cases: NCI-60 one-dose screen, 48 h (100 = growth as untreated, 0 = no growth, -100 = all killed)
Conditions in all cases: 10 µM unless noted
DU-145 prostate = tested on: DU-145 prostate
K-562 leukemia = tested on: K-562 leukemia
MALME-3M melanoma = tested on: MALME-3M melanoma
MDA-MB-231 breast = tested on: MDA-MB-231 breast
RXF 393 renal = tested on: RXF 393 renal
SF-268 CNS = tested on: SF-268 CNS
SF-295 CNS = tested on: SF-295 CNS
SF-539 CNS = tested on: SF-539 CNS
UACC-257 melanoma = tested on: UACC-257 melanoma
M14 melanoma = tested on: M14 melanoma

| Compound | growth (DU-145 prostate) | growth (K-562 leukemia) | growth (MALME-3M melanoma) | growth (MDA-MB-231 breast) | growth (RXF 393 renal) | growth (SF-268 CNS) | growth (SF-295 CNS) | growth (SF-539 CNS) | growth (UACC-257 melanoma) | growth (M14 melanoma) |
| --- | --- | --- | --- | --- | --- | --- | --- | --- | --- | --- |
| C=CCn1c(SCC(=O)Nc2ccc(C(=O)/C=C/c3cc(OC)c(OC)c(OC)c3)cc2)nnc1-c1ccc(Cl)cc1 | 10.8% | 9.24% (active) | 66.2% | 35.5% | -42.4% (active) | 19.8% | 38.9% | 17.2% | 51.3% | 12.6% |
| CC(C)(C)c1ccc(O)c(Cc2cc(C(C)(C)C)ccc2O)c1 | 105% | 87.1% | 104% | 88.1% | 101% | 93.1% | 109% | 108% | 86.6% | 92.3% |
| COc1ccc(Nc2cc(NC(=O)CNc3cc(OC)c(Cl)c(OC)c3Cl)ncn2)cc1 | 98.8% | 74.1% | 106% | 69.4% | 86.7% | 78.3% | 76.4% | 82% | 88% | 75.2% |
| CCCCn1c(=O)c(/C=C/C(=O)/C=C/c2ccc(O)c(OC)c2)cc2ccc(Cl)cc21 | 19.3% | 6.69% (active) | 30.2% | -11.2% (active) | -15.4% (active) | 29.9% | 30.2% | 52.6% | 32.1% | 5.1% (active) |
| COc1cc(C2=NNC(c3ccc(N(C)C)cc3)C2)cc(OC)c1OC (stereo not given) | 3.51% (active) | -9.17% (active) | 83.7% | 31.9% | -31.7% (active) | 55.7% | 30.3% | -39.2% (active) | 62.6% | 21.7% |
| COc1ccccc1C(=O)/C=C/c1cc2cccc(OC)c2[nH]c1=O | 16.5% | 5.33% (active) | -0.686% (active) | -0.926% (active) | -43.5% (active) | 2.36% (active) | 14.1% | -10% (active) | 33.6% | 9.63% (active) |
| C[C@@H]1C(=O)[C@@H]2C[C@@H](O)[C@@H](O)C[C@]2(C)[C@H]2CC[C@@]3(C)C(=C12)CC[C@@H]3[C@@](C)(O)[C@H](O)CCC(C)(C)O | 99.2% | 94.9% | 103% | 107% | 116% | 98.2% | 108% | 103% | -10.5% (active) | 105% |
| COc1ccc(-c2nc(C#N)c(NCC(c3ccc(Cl)cc3)N3CCCCC3)o2)cc1 (stereo not given) | 94% | 76.7% | 91.4% | 102% | 71.8% | 89.7% | 96.1% | 101% | 109% | 92.7% |
| O=S(=O)(Nc1nccs1)c1ccc(Nc2nc(-c3ccncc3)cs2)cc1 | 106% | 109% | 113% | 105% | 110% | 107% | 120% | 88.2% | 109% | 103% |
| CCOC(=O)c1c(C)nc2c(c1N)/C(=C/c1cccs1)C(=O)N2Cc1ccccc1 | 62% | 34.7% | 85.1% | 55.4% | 40% | 74.7% | 88% | 90.7% | 74% | 73.8% |
| COc1ccc(C(=O)c2cc(OC)c(OC)c(OC)c2)cc1OC(=O)CCl | 5.3% (active) | 13.3% | 71% | 34.4% | 56.6% | 37.3% | 17.3% | 1.91% (active) | 48.9% | 5.59% (active) |
| COc1cc(NC(=O)c2cc(O)c(C/C=C(\C)CCC=C(C)C)c(O)c2)cc2c1O[C@]1(C)CC[C@@H](O)C(C)(C)[C@H]1C2 | 20.3% | 0.252% (active) | -18.5% (active) | -33.7% (active) | -38.7% (active) | 15.7% | -8.51% (active) | -51.2% (active) | 34.4% | -15.4% (active) |
| N#Cc1c(-c2ccc(F)cc2)nc(N/N=C/c2c[nH]c3ccccc23)nc1N1CCOCC1 | 46.6% | 5.72% (active) | -63.5% (active) | 53.1% | -34.2% (active) | 68.8% | -17.4% (active) | 52.8% | -48.8% (active) | -0.73% (active) |
| O=C(CCl)N1CCCc2ccccc21 | 97.7% | 101% | 98.3% | 99.5% | 89.1% | 94.9% | 95.7% | 103% | 107% | 93.9% |
| COc1ccc(-c2cc(-c3nnc(SCC(=O)Nc4ccc(C(C)=O)cc4)o3)c3ccccc3n2)cc1 | 6.34% (active) | 35.2% | -52.7% (active) | -23.9% (active) | -4.69% (active) | 33.8% | 42.5% | 12.3% | 68.3% | 5.23% (active) |
| CCCCn1c2cc(OCc3cn(-c4ccc(Cl)cc4)nn3)ccc2c2ccnc(C)c21 | 72.5% | 14.4% | 53.9% | 16.7% | 47.6% | 74.6% | 40.2% | 55% | 33.6% | 40.6% |
| N#Cc1c(-c2ccc(F)cc2)nc(N=Nc2c(O)[nH]c3ccccc23)nc1N1CCOCC1 | 69.1% | 91.8% | 63.7% | 66% | 62.8% | 77.3% | 70.2% | 85.5% | 77.8% | 72.3% |
| COc1ccc2nc3c(n2c1)C(=O)C(=O)c1ccccc1-3 | -92.5% (active) | -18.2% (active) | -90.1% (active) | 16.7% | -16.9% (active) | 2.6% (active) | -95.3% (active) | -95.3% (active) | -83.2% (active) | -82.9% (active) |
| CC(=O)O[C@@H]1C[C@]2(C)[C@H]3[C@H](O)C[C@@H]4C5=CC(C)(C)CC[C@]5(C)CC[C@@]4(C)[C@]3(C)CC[C@H]2C(C)(C)[C@H]1O | 107% | 108% | 107% | 113% | 111% | 101% | 104% | 102% | 110% | 99.3% |
| CCOC(=O)CC[C@H](NC(=O)c1ccc(NC)c2ccccc12)C(=O)OCC | 104% | 92.9% | 114% | 97.9% | 111% | 100% | 101% | 98.1% | 86.1% | 99.5% |
| O=C(C[n+]1cccc2cc(Cl)ccc21)c1ccc2c(c1)CCCC2 | 10.5% | 10.6% | -30.9% (active) | 5.63% (active) | 62% | 27.6% | 47.2% | -10.9% (active) | 5.48% (active) | 32.6% |
| Cc1ccc(CS/C(=C\c2ccc([N+](=O)[O-])cc2)C(=O)c2ccc(F)cc2)cc1 | 91.2% | -0.821% (active) | 83.7% | 60.5% | 100% | 74.6% | 79.2% | 98.1% | 93.3% | 40.8% |
| COc1cc(/C=C/C(=O)c2ccc(NC(=O)CSc3nnc(-c4cc(OC)c(OC)c(OC)c4)n3-c3ccccc3)cc2)cc(OC)c1OC | 26.5% | 6.66% (active) | 67.7% | 42.7% | -55.4% (active) | 34.3% | 17.7% | 18.6% | 45.8% | -9.25% (active) |
| COc1ccc(-c2cs/c(=N\N=C\c3ccc(O)cc3O)n2/N=C/c2ccc(O)cc2O)cc1 | 4.25% (active) | -4.98% (active) | -22.5% (active) | 1.96% (active) | -35.6% (active) | 4.27% (active) | -24.4% (active) | -33.1% (active) | -3.6% (active) | -19% (active) |
| Cc1ccc(C(=O)O)o1 | 107% | 103% | 104% | 111% | 118% | 98.1% | 99.8% | 99.5% | 103% | 101% |
